Among the data in paper PMC12864922, “TDP-43 directly inhibits mRNA accumulation in neurites through modulation of mRNA stability” are binding signal values, retold here.

Sequences and labels used below:
B1: ENSMUSG00000022095.259|Fam160b2 (ssRNA)
RNA: GGGAGUUCUACAGUCCGACGAUCGCUUCGAUAUCCGCAUGCUAGAGAGAGCGAGCUAUGAAUGAAUGUGAGUGUGUGUGUGUGUGUGUGUGUGUGAGAGAGAGAGAGAGAGAGCGAGCUAUGAAUGAAUGUGAGUGUGUGUGUGUGUGUGUGUGAGAGAGAGAGAGAGAGAGAGAGAGCUGUGAGUACACAUGGGUGCUGGUGUGGGACAGGAGCAGAUCUUGGUGGAGUGGGUCUACACUUGAGAUUUGUACUCGUUUGAGAGGCUGGGCAAUACUCAAUGCACUUUGGCAUUUGCAUGGUGCUCUUGCGGUCGCACUAGUGUGGAAUUCUCGGGUGUCAAGG
B2: ENSMUSG00000022095.262|Fam160b2 (ssRNA)
RNA: GGGAGUUCUACAGUCCGACGAUCGCUUCGAUAUCCGCAUGCUAUGAAUGUGAGUGUGUGUGUGUGUGUGUGUGUGUGAGAGAGAGAGAGAGAGAGCGAGCUAUGAAUGAAUGUGAGUGUGUGUGUGUGUGUGUGUGAGAGAGAGAGAGAGAGAGAGAGAGCUGUGAGUACACAUGGGUGCUGGUGUGGGACAGGAGCAGAUCUUGGUGGAGUGGGUCUACACUUGAGAUUUGUACUCGUUUGAGAGGCUGGGCAAUACUCAAUGCACUUUGGCAUUUGCAUGGUGUCUUCACAACAGCACAGCCUCUUGCGGUCGCACUAGUGUGGAAUUCUCGGGUGUCAAGG
B3: ENSMUSG00000022095.267|Fam160b2 (ssRNA)
RNA: GGGAGUUCUACAGUCCGACGAUCGCUUCGAUAUCCGCAUGCUAUGUGAGAGAGAGAGAGAGAGAGCGAGCUAUGAAUGAAUGUGAGUGUGUGUGUGUGUGUGUGUGAGAGAGAGAGAGAGAGAGAGAGAGCUGUGAGUACACAUGGGUGCUGGUGUGGGACAGGAGCAGAUCUUGGUGGAGUGGGUCUACACUUGAGAUUUGUACUCGUUUGAGAGGCUGGGCAAUACUCAAUGCACUUUGGCAUUUGCAUGGUGUCUUCACAACAGCACAGCAAUAAACAUUGUGAUUGUGUGGACAUGCUGCUCUUGCGGUCGCACUAGUGUGGAAUUCUCGGGUGUCAAGG
B4: ENSMUSG00000022095.264|Fam160b2 (ssRNA)
RNA: GGGAGUUCUACAGUCCGACGAUCGCUUCGAUAUCCGCAUGCUAUGUGUGUGUGUGUGUGUGUGUGAGAGAGAGAGAGAGAGAGCGAGCUAUGAAUGAAUGUGAGUGUGUGUGUGUGUGUGUGUGAGAGAGAGAGAGAGAGAGAGAGAGCUGUGAGUACACAUGGGUGCUGGUGUGGGACAGGAGCAGAUCUUGGUGGAGUGGGUCUACACUUGAGAUUUGUACUCGUUUGAGAGGCUGGGCAAUACUCAAUGCACUUUGGCAUUUGCAUGGUGUCUUCACAACAGCACAGCAAUAAACAUUGUCUCUUGCGGUCGCACUAGUGUGGAAUUCUCGGGUGUCAAGG
B5: ENSMUSG00000022095.266|Fam160b2 (ssRNA)
RNA: GGGAGUUCUACAGUCCGACGAUCGCUUCGAUAUCCGCAUGCUAUGUGUGUGUGAGAGAGAGAGAGAGAGAGCGAGCUAUGAAUGAAUGUGAGUGUGUGUGUGUGUGUGUGUGAGAGAGAGAGAGAGAGAGAGAGAGCUGUGAGUACACAUGGGUGCUGGUGUGGGACAGGAGCAGAUCUUGGUGGAGUGGGUCUACACUUGAGAUUUGUACUCGUUUGAGAGGCUGGGCAAUACUCAAUGCACUUUGGCAUUUGCAUGGUGUCUUCACAACAGCACAGCAAUAAACAUUGUGAUUGUGUGGACCUCUUGCGGUCGCACUAGUGUGGAAUUCUCGGGUGUCAAGG
B6: ENSMUSG00000032194.73|Kank2|146:150 (ssRNA)
RNA: GGGAGUUCUACAGUCCGACGAUCGCUUCGAUAUCCGCAUGCUAUUUGAAUGUCACUGGAAUGUUACAGUGUCUAUUGUCUCCUCAUCUUUACAGCAGGUCUCCACAAAGCCUGCUCACCACCCUUUGUCACCUCAUUUCAUUGUCUAGUGUACAAUAGGGUCUUGUCCACUGCCCUCCACCUCCAGACACACACUUCAGGGCCUGGGGUGUCUCUUGUGAUUGCUUUACAGAAUAAGAUUGCCGUACCUUAGCCGCCUGCCUCCAGUCAGAAAGCAGUGUUUUCAUUUGCCUUUUUCCUUUCUCUCUUGCGGUCGCACUAGUGUGGAAUUCUCGGGUGUCAAGG
B7: ENSMUSG00000058297.497|Spock2|151:155 (ssRNA)
RNA: GGGAGUUCUACAGUCCGACGAUCGCUUCGAUAUCCGCAUGCUAGGUUGGAGAGAGUAAAUGUGCCUUGAGAGACCACUCAGAGGUCCCAGGAGGAACGGGGGCGGGGCUUAGCCUGGGAGUUCUGGCAGGAGGCAAAGUUGGUGAGAGUCCUGGGACAUCUUACCCCCAGUGUUCCACAGGAGUCGUGACCACCACACAUGGGUGGGCACAGGUCUGCCUUGCUCCAGCCCCCUCCCUUGGUUUCUGUUGGUACCCAUUUGGCUUUUAUCUGCUUUCUGCUUCACCACUAAGUGCGUAGGUGGCUCUUGCGGUCGCACUAGUGUGGAAUUCUCGGGUGUCAAGG
B8: ENSMUSG00000061578.971|Ksr2 (ssRNA)
RNA: GGGAGUUCUACAGUCCGACGAUCGCUUCGAUAUCCGCAUGCUAGGAAGGUAGUUUUCCCCCAGAAAGUCCCUUCUAAUAAACAUUGAUGACUUUAGAAUCCAUGACUCAGAAUUUUCCAGAGACCCAAUCCCUCGGGGUCCACUUAGUGAUGGGACCAUACAAGAGUUUAUUUCCAAUUAGAGAAUUGGGUCAACUGGGAAAGGCUUCUUUCCUGGUAACCCUGCUACUGAUACUAUGUUGAAACAGGAAUCGACUCUAACUGCUUUUUGGCCUCUUCCCUGCACGGGAGUCUCAAAAUCAAGCUCUUGCGGUCGCACUAGUGUGGAAUUCUCGGGUGUCAAGG
B9: ENSMUSG00000058297.456|Spock2 (ssRNA)
RNA: GGGAGUUCUACAGUCCGACGAUCGCUUCGAUAUCCGCAUGCUAUCACACAGGUCAGAUUAUUGUCGGUCCUGCGGGCCUCAUCCUUGAAUAAGCUGCCUGCCCAGUUCCUCCAUCCGUGUUCCUGCCUGCUCCCGUUCCCUUGUUGCGGGCAGGAGAGGUAGGGCUGUGUUGGAAAGAGUUCAACCAAAUUACGGCAGCACCACAUCUUGCCGAGCCCUGGAGCUGCCCUACUAAGAGCCUCCUUAGCCCUGGGUGCUGGGAAGGAUGGUGUACGUUGGGGAAGUUUGAGGUUGGAGAGAGUACUCUUGCGGUCGCACUAGUGUGGAAUUCUCGGGUGUCAAGG
B10: ENSMUSG00000029028.209|Lrrc47 (ssRNA)
RNA: GGGAGUUCUACAGUCCGACGAUCGCUUCGAUAUCCGCAUGCUACAGCAGCUGCACAGAGGACUUGGUGGCCCCGUGCCUUGCCAUCUGGCUGAGAAGAGAACCAGACCCUCAGCCUUCCCCCUCGACACCUUCUCGUUGGUGACCUCUGACCUUAAAGGACCAUUUCUACCUUCUGUAAAAGAACACCUGUUUGGGGUUGCGUGCGGCUUUCAUCCUAAGGCCGUGCGAGAGCCGUUAGCUGUCAGAACUAGUGAAGCUCCAGGCUCCUCGUGGCAGACCCUGGACAACGCUGGUAGCUGUUCCUCUUGCGGUCGCACUAGUGUGGAAUUCUCGGGUGUCAAGG
B11: ENSMUSG00000029636.505|Wasf3|28:32 (ssRNA)
RNA: GGGAGUUCUACAGUCCGACGAUCGCUUCGAUAUCCGCAUGCUAAUCAUUUAUGAGCAUAGGAUGAUGAGGCACACAAAGCUUUGUAAUAUUUUCAGCAGAAAUGCGUGAUACAUUUGAAUCCAUUGAGGUCUGGAGGGAGGGUAUCAGCCAGAGUAGCAAGGCGGUUUUGUUUAUUUGUUUGUUUUUUUGUUUGUUUGUUUUAUGAAGGAGAGUAUCUGUUAUCUUGCAGUAUUAUCAAUGCAGUUGUAAAUUGAAUCUAAAGUGGUAUUUAAAACUGUCAAACAAUUUUUAAUCUGUUUGUACUCUUGCGGUCGCACUAGUGUGGAAUUCUCGGGUGUCAAGG
B12: ENSMUSG00000031028.267|Tub (ssRNA)
RNA: GGGAGUUCUACAGUCCGACGAUCGCUUCGAUAUCCGCAUGCUAUGCUUUGAAAUAGAUAUGUUUGGAAACGCUAAGUAGAAGUUUAAAAAGUAGAGUCAUGUAGAGUCAUGCUUUGAAUAUGUGGGUCAUGCUUUAGAUAUGAAGAGGCUAUGCAGGUAAGGAGGCUGGAUUGAUGUAAAUGGAAGUAGUACUUUAAGAAAGCUCUAGAUUUCCCAGGUUGGACACUCGACGAAAGGCACACCUGCUGCAGCAGGUUCUGACACACCUGAGCCAUACAUUGCCAUCAGAGAACCCUCAGCGAGCUCUUGCGGUCGCACUAGUGUGGAAUUCUCGGGUGUCAAGG
B13: ENSMUSG00000043670.108|Diras1 (ssRNA)
RNA: GGGAGUUCUACAGUCCGACGAUCGCUUCGAUAUCCGCAUGCUACUUUCACCUGAUCCUGUCCUUUCCCCGUGACCUCUGACCUGUGGCCUUCCCUGGGUCCAGAACACCCCUGUCCUCUCCUGUCUGCACACCAGGGUGGAUGGGCCCGAGGGCUGGGCCUCAGGCACCAGGCAAUAAACACAGGGCCUGCAGCAAUGCCCUGGCCACCCCGAGUACCACCUCUGGAAUAGCAGACGCCCACAGCACAAGCCCAGGACUGUCCCUUCAGGGGAGGCACACUGGAACCCUGAACUUGGAGUGUGCUCUUGCGGUCGCACUAGUGUGGAAUUCUCGGGUGUCAAGG

Whole data set: some 9,900 sequences, median “r (bound/input frequency ratio)” near 0.7, cut for the highest 2% near 6.5. Only a selection was taken, and the highest values are over-represented in it overall.

TDP-43, sequence (Q13148 whole entry): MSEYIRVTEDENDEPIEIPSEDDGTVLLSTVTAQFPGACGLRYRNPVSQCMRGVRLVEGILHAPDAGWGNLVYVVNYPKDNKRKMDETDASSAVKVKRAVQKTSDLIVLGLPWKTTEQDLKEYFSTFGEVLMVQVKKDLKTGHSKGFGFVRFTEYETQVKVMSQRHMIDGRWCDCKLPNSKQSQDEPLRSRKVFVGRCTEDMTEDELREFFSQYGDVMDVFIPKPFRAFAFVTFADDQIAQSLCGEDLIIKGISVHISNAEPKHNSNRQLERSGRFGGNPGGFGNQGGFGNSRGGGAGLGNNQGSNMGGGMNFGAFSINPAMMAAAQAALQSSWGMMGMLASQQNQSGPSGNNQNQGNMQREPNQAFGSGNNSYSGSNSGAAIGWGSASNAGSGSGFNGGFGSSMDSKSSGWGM

This experiment addresses TDP-43 (Homo sapiens, UniProt Q13148 1-414). In words: RNA Bind-n-Seq with designed 260-mer pool; 25 mM Tris-HCl, 150 mM KCl, 3 mM MgCl2, BSA (printed 500 mg/mL), 20 units/mL SUPERase IN; pH not stated; 500 nM RNA pool, 1 h, 4 C; TDP-43 5, 50, 500 nM; high values mean tight binding. Particulars: protein: recombinant; tags: SBP (GST cleaved off with PreScission; pGEX-GST-SBP). The procedure, abridged: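 An in vitro-transcribed pool of 260-nt 3′ UTR oligos (500 nM) was incubated for 1 h at 4 °C with recombinant SBP-tagged TDP-43 at 5, 50 or 500 nM held on streptavidin beads. The buffer contained 25 mM Tris-HCl, 150 mM KCl, 3 mM MgCl2, BSA and SUPERase IN. Biotin-eluted bound RNA was sequenced, and binding, R, is each oligo's normalized read abundance in the bound sample over that in input.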
B1: the binding signal is 5.88 R (bound/input frequency ratio).

For B2, the binding signal is 9.41 R (bound/input frequency ratio).

Turning to B3, the binding signal is 5.01 R (bound/input frequency ratio).

Regarding B4, the binding signal is 5.78 R (bound/input frequency ratio).

For B5, the binding signal is 7.33 R (bound/input frequency ratio).

On to B6, for which the binding signal was 1.55 R (bound/input frequency ratio).

For the molecule B7, the binding signal is 2.24 R (bound/input frequency ratio).

On to B8, for which the binding signal is 0.299 R (bound/input frequency ratio).

With B9, the binding signal was 0.782 R (bound/input frequency ratio).

For B10, the binding signal was 0.424 R (bound/input frequency ratio).

For B11, the binding signal was 0.502 R (bound/input frequency ratio).

Turning to B12, the binding signal was 2.93 R (bound/input frequency ratio).

Turning to B13, the binding signal was 1.22 R (bound/input frequency ratio).
